# Assay outcomes as filed in PubChem BioAssay.
# FAK inh = FAK kinase inhibitors, primary screen, biochemical; Focal adhesion kinase 1 (Homo sapiens), Q05397; biochemical FAK kinase activity assay; inhibition, %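 (tested at 7 µM)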; actives 0.84% (n = 97,000); in the data active means inhibition above about 19%
# EphB4 ephrin blk = EphB4-ephrin-B2 interaction antagonists, primary screen, biochemical, TNYL-RAW peptide probe, fluorescence polarization; EphB4 LBD / TNYL-RAW-Alexa532 peptide; Ephrin type-B receptor 4 (Homo sapiens), P54760; inhibition, % at 7 µM; actives 0.15% (n = 97,000);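 active means inhibition above the screen-wide mean inhibition plus 3 SD, cut at about 15% in these data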
# PLK1 PBD inh = Plk1 polo box domain binding inhibitors, primary screen, biochemical, fluorescence polarization; Serine/threonine-protein kinase PLK1 (Homo sapiens), P53350; Plk1 PBD phosphopeptide binding; inhibition, %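 (tested at about 20 µM)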; actives 0.13% (n = 97,000); in the data active means inhibition above about 34%, passing the limit was not always enough
# Smad3 FoxH1 inh = Smad3/FoxH1 peptide binding inhibitors, primary screen, biochemical, TR-FRET. TR-FRET Smad3/Dy647-FoxH1 peptide binding, europium anti-His. actives 0.29% (n = 88,000). inhibition, % at 25 µM. Mothers against decapentaplegic homolog 3 (Homo sapiens), P84022;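 active means compounds that reduce the energy-transfer binding signal between the protein and its labelled peptide by more than half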
# Target sequence (P84022 whole entry, looked up): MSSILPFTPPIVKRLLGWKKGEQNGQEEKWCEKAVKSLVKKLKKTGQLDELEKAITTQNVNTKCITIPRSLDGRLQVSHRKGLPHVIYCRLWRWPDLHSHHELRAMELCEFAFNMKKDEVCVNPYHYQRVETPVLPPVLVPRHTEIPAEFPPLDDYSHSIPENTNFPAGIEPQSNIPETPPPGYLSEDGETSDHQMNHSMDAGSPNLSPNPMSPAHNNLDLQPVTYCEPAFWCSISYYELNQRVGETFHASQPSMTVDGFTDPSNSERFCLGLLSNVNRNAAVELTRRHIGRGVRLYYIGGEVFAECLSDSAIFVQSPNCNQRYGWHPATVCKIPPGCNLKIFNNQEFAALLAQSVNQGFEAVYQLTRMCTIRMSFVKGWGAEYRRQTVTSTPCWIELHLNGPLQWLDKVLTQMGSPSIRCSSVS
# PLK1 inh = human PLK1 kinase inhibitors, primary screen, biochemical, TR-FRET | Serine/threonine-protein kinase PLK1 (Homo sapiens), P53350 | recombinant PLK1 kinase, TR-FRET peptide phosphorylation | inhibition, % at 10 µM | actives 0.53% (n = 97,000);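 active means inhibition of 50% or more in the single-concentration screen; inactive means inhibition below 50%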
# Numbers stand for hits; n = inactive; x = no result given; [ ] = dose if it differs, or a comment. In the library only some 1.6% were active in any assay of this set; here they are far more common.
SMILES,FAK inh,EphB4 ephrin blk,PLK1 PBD inh,Smad3 FoxH1 inh,PLK1 inh
CC1=CC(C)(C)Nc2ccc(C)cc21,n,n,n,73,n
CC1=CC(C)(C)Nc2cc(C)c(C)cc21,n,n,n,n,n
NC(N)=NC[C@@H]1CCCCCCN1,x,x,x,n,x
CCOc1ccc(C(CCc2ccccc2)NC(=O)c2ccccc2F)cc1OCC (stereo not drawn),n,18,n,x,n
COc1ccc(-n2nnnc2SCC(=O)Nc2nnn(C)n2)cc1,n,n,n,n,n
Cc1nnc(NC(=O)CSc2nccn2C)s1,n,71,n,n,n
COc1cccc2cc(C(=O)NCc3ccco3)c(=Nc3ccc(C(=O)O)cc3)oc12,n,n,n,n,n
O=C(c1cnn2c1NC(c1ccc(Br)cc1)CC2C(F)(F)F)N1CCN(C23CC4CC(CC(C4)C2)C3)CC1 (stereo not drawn),n,n,n,n,n
O=C(O)CCn1cnc2c(=S)nc[nH]c21,x,x,x,53,x
Cn1c(=O)c2[nH]c(CS(=O)(=O)Cc3nc4c([nH]3)c(=O)n(C)c(=O)n4C)nc2n(C)c1=O,x,x,x,n,x
Oc1ccc(Cc2nccc3cc(O)c(O)cc23)cc1O,x,x,x,89,x
O=C(COC(=O)C(Cc1ccccc1)NC(=O)c1ccco1)NC1CC1 (stereo not drawn),n,17,n,x,n
O=C(CCCCCN1C(=O)C2C3C=CC(C3)C2C1=O)Nc1nccs1 (stereo not drawn),n,n,n,n,62
Cc1ccc(-c2nnc(SCC(=O)Nc3nccs3)n2N)cc1,n,n,n,n,63
CCn1c(SCC(=O)Nc2nccs2)nnc1-c1ccc(C)cc1,n,n,n,n,n
COc1ccc(Cn2nnnc2C(c2cc3ccc(OC)cc3[nH]c2=O)N2CCC(C)CC2)cc1 (stereo not drawn),n,16,n,n,n
O=C(O)[C@@H]1[C@H](C(=O)Nc2cccc3cccnc23)[C@@H]2CC[C@H]1O2,x,x,x,98,x
CN(C)c1ccc2nc3c(C(=O)O)cc(=O)c(O)c-3oc2c1,x,x,x,n,x
Cc1csc(NC(=O)CSc2nc(C(C)C)nc3c2c(=O)n(C)c(=O)n3C)n1,n,n,n,n,66
O=C(O)CCC(=O)Nc1ccc(-c2nnc(-c3ccco3)o2)cc1,n,n,n,n,53
O=C(O)CCCCn1cnc2c(=S)nc[nH]c21,x,x,x,52,x
O=C(Nc1ccc2nc(-c3ccco3)c(-c3ccco3)nc2c1)NC1CC1,92,n,n,n,n
CCn1c(Cc2cccc3ccccc23)nnc1SCC(=O)Nc1nccs1,n,n,n,n,65
O=C(/C=C/c1cccc([N+](=O)[O-])c1)NCCN1CCOCC1,n,17,n,x,n
CC1CCN(C(=O)Cn2c(SCC(=O)Nc3nccs3)nc3ccccc32)CC1,n,n,n,n,61
SMILES,FAK inh,EphB4 ephrin blk,PLK1 PBD inh,Smad3 FoxH1 inh,PLK1 inh
O=C(O)/C(Cc1ccc([N+](=O)[O-])cc1)=N\O,x,x,x,n,x
O=C(CN(Cc1cccs1)C(=O)CSc1nnc(COc2ccccc2)o1)NC1CCCC1,n,20,n,n,n
Cc1[nH]nc2c1C1(CCC(c3ccccc3)CC1)C(C#N)=C(N)O2 (stereo not drawn),n,n,n,n,60
COc1cccc(C(C#N)N2CCOCC2)c1 (stereo not drawn),n,22,n,n,n
CCOC(=O)c1cnc(Nc2nc3ccccc3o2)nc1CN1CCN(C)CC1,n,16,n,x,n
CCOC(=O)c1oc2cccc(O)c2c1CN(Cc1ccccc1)C(C)=O,n,19,n,x,n
Nc1ncnc2c1nc(-c1ccccc1)n2[C@H]1O[C@@H](CO)[C@H](O)[C@H]1O,x,x,x,n,x
NNC(=O)Cn1c(SCc2ccccc2)nc2ccccc21,n,n,n,n,n
Cc1cc(-c2ccccc2)n2ncc(C#N)c2n1,n,n,n,n,54
CC(=O)Cc1ccccc1OCC(=O)O,n,n,n,n,n
CCc1ccccc1NC(=O)CSc1nc2ccccc2n1CC(=O)N1CCCC1,n,n,n,n,n
C[C@H]1[C@H](O)[C@@H](C)C=CC=CC=CC=CC=CC=CC=C[C@H](O[C@H]2O[C@@H](C)[C@H](O)[C@@H](N)[C@@H]2O)C[C@@H]2O[C@@](O)(C[C@@H](O)C[C@@H](O)[C@@H](O)CC[C@@H](O)C[C@@H](O)CC(=O)O[C@H]1C)C[C@H](O)[C@H]2C(=O)O,x,x,x,n,x
CCc1cccc(C)c1NC(=O)CN1C(=O)c2ccccc2S1(=O)=O,n,n,n,n,69
CCCOC(=O)Nc1nc2ccccc2o1,n,n,n,n,n
Cc1cc(Oc2ccc(-c3ccccc3)cc2)n2ncnc2n1,x,x,x,n,x
Cc1nc(SCC(=O)Nc2cc(C)on2)c2c(=O)n(C)c(=O)n(C)c2n1,n,n,n,n,n
CCn1c(CNC(=O)Cc2ccc(OC)cc2)nnc1SCC(=O)Nc1nccs1,n,n,n,n,n
O=C(Cn1c(=O)oc2cc(S(=O)(=O)N3CCCC3)ccc21)NC1CCCc2ccccc21 (stereo not drawn),x,x,x,n,x
CCOC(=O)Cn1c(C(F)(F)F)nc2nc(Cl)c(Cl)nc21,x,x,x,56,x
CSc1nc(N2CCN(CCO)CC2)c2sc3nc(-c4ccco4)c4c(c3c2n1)CCC4,x,x,x,n,x
COc1ccc(S(=O)(=O)N(C)c2ccc(C(=O)NCCC(C)C)cc2)cc1,n,n,n,69,n
Cc1cccc(-n2ccnc2SCC(=O)Nc2nnc(C)s2)c1,n,n,n,n,n
Cn1c(N)nc2c(nc(OCc3ccccc3)n2[C@H]2O[C@H](CO)[C@@H](O)[C@@H]2O)c1=O,x,x,x,74,x
O=C(O)[C@@H]1[C@H]2C[C@@H]3[C@@H](OC(=O)[C@@H]31)[C@H]2Br,x,x,x,n,x
CCOc1cc(/C=C(\C#N)c2[nH]nc(N)c2C#N)ccc1O,n,n,n,n,69
SMILES,FAK inh,EphB4 ephrin blk,PLK1 PBD inh,Smad3 FoxH1 inh,PLK1 inh
O=C(Nc1ccc(N2CCOCC2)cc1)Nc1ccc2nc(-c3ccco3)c(-c3ccco3)nc2c1,n,n,n,n,n
O=C(CSc1nc(-c2ccccc2)c(-c2ccccc2)[nH]1)Nc1nccs1,n,n,n,x,61
Cc1cc(C(C#N)c2ccccc2)n2ncnc2n1 (stereo not drawn),n,n,n,n,53
CC(OC(=O)C1CCN(S(=O)(=O)c2ccc(Cl)cc2)CC1)C(=O)N1CCc2ccccc21 (stereo not drawn),n,n,n,n,n
C/C(Nc1ccccc1)=C(/C#N)C(N)=O,n,n,n,96[fluorescence artefact?],n
O=C1SC(SCc2ccccc2)=N/C1=C\c1ccco1,n,n,n,n,n
CC(=O)[C@]1(O)CC[C@@H]2[C@H]3C[C@@H](C)C4=CC(=O)CC[C@@]4(C)[C@@H]3[C@@H](O)C[C@]21C,x,x,x,n,x
COc1cc(C)cc(OC)c1/C=C/C(=O)O,x,x,x,n,x
Cc1ccc(C(=O)NC2CCSC2=O)cc1 (stereo not drawn),n,n,n,54[fluorescence artefact?],n
O=C(CN(Cc1ccccc1)C(=O)CSc1nnc(COc2ccccc2)o1)NC1CCCC1,n,n,n,n,n
Cc1[nH]nc2c1C1(CCN(C(=O)c3ccccc3)CC1)C(C#N)=C(N)O2,n,n,n,x,n
